# Rows were chosen to be rich in hits. Some 0.18% of all compounds tested hit in one or more screens of this group.
# Bfl-1 Bim block: inhibitors of Bim binding to Bfl-1, primary screen, biochemical, multiplexed, bead-based flow cytometry; Bcl-2-related protein A1 (Homo sapiens), Q16548; Bim-Bfl-1 binding inhibition; inhibition, % at 10 µM; 190,000 compounds, 0.12% hits; AID 1008, 2008;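 further: 0% = wells without compound plus tracer and 100% = blocker peptide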
# Target sequence (Q16548 whole entry, looked up): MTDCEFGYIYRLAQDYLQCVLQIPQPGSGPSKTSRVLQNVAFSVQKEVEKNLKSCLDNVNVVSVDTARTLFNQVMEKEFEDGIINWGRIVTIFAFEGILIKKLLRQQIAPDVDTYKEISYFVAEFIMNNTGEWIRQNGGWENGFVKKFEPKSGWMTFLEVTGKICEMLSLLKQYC
# Bim-Bcl-W: inhibitors of Bim binding to Bcl-W, primary screen, biochemical, multiplexed, bead-based flow cytometry. inhibition, % at 10 µM. AID 952, 2007. Bim peptide-Bcl-W binding. 190,000 compounds, 0.02% hits. Bcl-2-like protein 2 (Homo sapiens), Q92843;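 further: 0% = bound tracer without compound and 100% = peptide blocker; higher means less fluorescent Bim peptide bound to Bcl-W beads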
# Bim-Bcl-XL: inhibitors of Bim-Bcl-XL binding, primary screen, biochemical, multiplexed, bead flow cytometry, human Bcl-XL; Bim peptide-Bcl-XL binding, fluorescence; inhibition, % at 10 µM; 190,000 compounds, 0.04% hits; AID 1007, 2008
# Bim-Bcl-2: inhibitors of Bim-Bcl-2 binding, primary screen, biochemical, multiplexed, human Bcl-2 family | Bead-based flow cytometry, Bim peptide-Bcl-2 binding | inhibition, % at 10 µM | 190,000 compounds, 0.06% hits | AID 950, 2007; in the data active means inhibition above about 40%;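 further: 0% = no compound wells with probe peptide and 100% = reference peptide inhibitor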
# Bcl-B Bim block: inhibitors of Bim-Bcl-B binding, primary screen, biochemical, multiplexed, human Bcl-2 family | 190,000 compounds, 0.073% hits | inhibition, % at 10 µM | Bcl-2-like protein 10 (Homo sapiens), Q9HD36 | bead-based flow cytometry, Bim peptide-Bcl-B binding;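 further: 0% = tracer peptide without compound and 100% = reference inhibitor peptide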
# Target sequence (Q9HD36 whole entry, looked up): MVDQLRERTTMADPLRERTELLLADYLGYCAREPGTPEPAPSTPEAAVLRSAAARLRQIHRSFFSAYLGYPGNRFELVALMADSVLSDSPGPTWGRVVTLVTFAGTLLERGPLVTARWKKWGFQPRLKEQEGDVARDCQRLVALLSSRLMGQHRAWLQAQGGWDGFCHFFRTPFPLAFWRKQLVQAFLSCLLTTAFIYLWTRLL
# The depositor's hits bear a star. Unless noted, no stated cut-off is given here; in the data, active means inhibition above about 40%.
SMILES,Bfl-1 Bim block,Bim-Bcl-W,Bim-Bcl-XL,Bim-Bcl-2,Bcl-B Bim block
N#CC(C#N)=C1C=CC=CN1/C(=C\c1ccccc1Cl)C(=O)c1ccccc1,59*,34,16,30,1
COc1ccc(N=C2SC(C(=O)Nc3ccc(OC)cc3)CC(=O)N2CCN2CCOCC2)cc1 (configuration not stated),0,-5,-3,-7,-7
CC1C=CCC2C(=O)N(c3ccc(OC(=O)c4cccs4)cc3)C(=O)C12 (configuration not stated),55*,-6,3,79*,70*
CC1N(C)c2cccc3cccc(c23)N1C,43*,29,9,12,2
Oc1ccc(C2=Nn3c(nnc3-c3ccco3)SC2)cc1O,15,35,55*,17,36
COc1cc(NCCCCCCCN)c2ncccc2c1,36,48*,49*,51*,71*
Cc1c(C(=O)Oc2ccc(-c3cnc4ccccc4n3)cc2)cccc1[N+](=O)[O-],40*,12,0,10,-11
CCN1CCN(C(=O)C(N)Cc2ccccc2)CC1 (configuration not stated),-3,0,-2,-2,-1
CC(C)Cc1cc(-c2ccco2)c(C#N)c(N)n1,73*,26,30,90*,93*
Cn1c(CCNC(=O)C2CCCCC2)nc2cc(NC(=O)c3cccs3)ccc21,59*,8,15,91*,86*
Cc1cc[n+]2cc(-c3cccc([N+](=O)[O-])c3)c(-c3cccc([N+](=O)[O-])c3)cc2c1,10,14,8,12,43*
CCS(=O)(=O)c1nc2ccccc2n1Cc1ccccn1,0,-5,-2,-3,-2
CC(=O)NC1=C(NC2CCS(=O)(=O)C2)C(=O)c2ccccc2C1=O (configuration not stated),41*,14,2,6,6
Cc1ccc(/C=N/NC(=O)CSc2nnc(-c3ccc(Cl)cc3)n2-c2ccccc2)o1,0,-2,-4,0,48*
CC1CCCCN1C(=O)COc1ccc(F)cc1 (configuration not stated),-1,0,0,0,0
COc1ccccc1-c1cc2nc(C)c(CCC(=O)NC(C)CCc3ccco3)c(C)n2n1 (configuration not stated),-11,0,-5,-10,-8
CC1CCCC(NC(=O)Nc2cccs2)C1C (configuration not stated),0,-3,-2,1,-4
CN1c2cccc3cccc(c23)N(C)C1c1cccs1,13,6,2,0,-1
Cc1ccc(-c2cc(-c3ccccc3)c(C#N)c(N)n2)o1,42*,6,0,4,2
O=C(Nc1ccc2nc(-c3ccco3)c(-c3ccco3)nc2c1)NC1CC1,50*,35,20,37,14
Cc1ccn2cc(C34CC5CC(CC(C5)C3)C4)nc2c1,-10,-1,0,-2,-3
O=C(OCc1nc2ccccc2[nH]1)C12CC3CC(CC(C3)C1)C2,6,0,0,12,42*
CN(C)/C=C/C(=O)c1ccc(C(F)(F)F)cc1F,22,23,94*,74*,89*
O=C(O)c1cccc(NC2=C(Cl)C(=O)c3ccccc3C2=O)c1,60*,18,-5,11,-48
Cc1ccc(NC(=O)/C(=C\c2ccc([N+](=O)[O-])cc2)NC(=O)c2ccccc2)cc1,-2,-2,-7,-1,0
SMILES,Bfl-1 Bim block,Bim-Bcl-W,Bim-Bcl-XL,Bim-Bcl-2,Bcl-B Bim block
O=C(Nc1ccn(Cc2ccccc2F)n1)c1ccc(COc2cc(Cl)ccc2Cl)o1,0,-2,1,1,0
CN(C1=C(NC(=O)c2ccccc2)C(=O)c2ccccc2C1=O)C1CCS(=O)(=O)C1 (configuration not stated),-7,-4,-8,-6,-7
Cc1ccc(S(=O)(=O)N2CCCCC2)cc1NC(=O)COC(=O)c1ccccc1F,48*,8,11,78*,74*
C=CCOc1ccccc1/C=c1\sc2nc(=O)c(C)nn2c1=O,0,-1,-6,1,-4
CN(C)CCCN(C(=O)c1ccco1)c1nc2ccc(Cl)cc2s1,-5,0,1,-1,-3
FC(F)(F)c1nc(=S)c2ccccc2[nH]1,9,1,6,6,-4
CCOc1ccccc1NC(=O)CSc1ccc([N+](=O)[O-])cc1,-3,-1,-2,-3,-5
Cc1nc2cc(NC(=O)N3CCN(c4ccccn4)CC3)ccc2o1,2,4,4,7,3
COC(=O)c1ccc(C(=O)N2CCCC(CNC(=O)c3ccccc3Cl)C2)cc1 (configuration not stated),-4,-3,0,-3,-10
COc1ccccc1-n1c(-c2ccc(Cl)cc2)c[nH]c1=S,5,-2,-5,0,42*
O=C1N/C(=C/c2cccn2-c2ccccc2)C(=O)N1Cc1ccc(F)cc1,42*,10,13,11,-57
O=C(Nc1ccc2nc(-c3ccco3)c(-c3ccco3)nc2c1)N1CCN(c2ccccn2)CC1,53*,28,12,25,1
CSc1nnc2c3cc(C)ccc3n(Cc3ccccc3)c2n1,20,18,14,48*,39
COCCn1c(SCC#N)nnc1-c1ccc([N+](=O)[O-])cc1,-5,2,-1,-2,-3
COc1cc(/C=C2\CC/C(=C\c3cc(OC)c(O)c(OC)c3)C2=O)cc(OC)c1O,50*,43*,25,37,18
O=C1C(Nc2ccc(O)cc2)=C/C(=N/S(=O)(=O)c2cccs2)c2ccccc21,-8,-2,-10,-3,-10
Cc1ccc(S(=O)(=O)N2CCCCC2)cc1NC(=O)COC(=O)Cc1ccc(Cl)cc1,0,0,-1,-1,-9
COc1c(Br)cc(Br)cc1/C=N/NC(=O)c1ccncc1,-8,-1,-1,-2,-6
CC(C)(C)C(=O)Cn1ncc(Br)c(Br)c1=O,-5,-1,0,0,-4
COc1ccc(CCNC(=O)CC(c2ccccc2)c2cccc(C)c2O)cc1OC (configuration not stated),-7,0,-3,-3,-7
CNc1ccc(Br)cc(C(=O)/C=C/c2ccc(OC)cc2OC)c1=O,41*,27,28,25,3
O=[N+]([O-])c1ccc(N/N=C/c2ccc(O)c(O)c2O)c(S(=O)(=O)N2CCOCC2)c1,63*,40*,15,27,10
COc1ccc(NC(=O)/C(C#N)=C/c2c(C)nn(-c3ccc(F)cc3)c2Cl)cc1Cl,42*,20,32,32,29
CC(=O)OCCNc1cc(Sc2nc3ccccc3[nH]2)c2nonc2c1[N+](=O)[O-],44*,9,0,2,0
CC1C=CCC2C(=O)N(c3ccccc3OC(=O)c3cccs3)C(=O)C12 (configuration not stated),-9,-1,-3,-6,-3
O=C(c1cc(=O)c2ccccc2o1)N1CCN(c2ccccc2F)CC1,58*,58*,37,66*,52*
COc1ccccc1OCCNC(=O)Cc1ccc(Cl)c(Cl)c1,-7,-1,0,-5,-6

# Bioassay records from PubChem BioAssay.
